# Laboratory results reported in PubChem BioAssay AID565 (University of Pittsburgh Molecular Library Screening Center, 2006).
# The campaign covered roughly 65,000 compounds. About 1,200 (1.8%) were called active. Cut-off read from the data, not from the text of the source: active = inhibition above about 50%; inactive = the rest. Only a selection was taken, and actives are over-represented in it overall.
# Biological target: Gag-Pol polyprotein (Human immunodeficiency virus type 1 group M subtype B (isolate HXB2)) (UniProt P04585)
# Assay: blockers of HIV-1 RNase H RNA/DNA cleavage – biochemical, fluorescence, primary screen (AID 565)
# Conditions: RT-RNase H RNA/DNA duplex cleavage, at 10 µM, hits give high values
row,Compound,inhibition
1,COc1ccc(CCn2c(=N)c(C(=O)NCc3ccco3)cc3c(=O)n4cccc(C)c4nc32)cc1,64.2% (active)
2,Cn1c(=O)[nH]c(=O)c2c1nc(CN(Cc1ccccc1)Cc1ccccc1)n2CCN1CCOCC1,-6.59% (inactive)
3,CCOc1cc(NC(=O)c2ccco2)c(OCC)cc1NC(=O)COc1ccccc1,52.4% (active)
4,COC(=O)c1cccc(NC(=O)CSc2nc(C)cc(=O)[nH]2)c1,-4.06% (inactive)
5,CCC(=NC1CC(C)(C)NC(C)(C)C1)C1=C(O)CC(C)(C)CC1=O,-6.23% (inactive)
6,CC(C)(C)c1cc(C(=O)NCc2cccnc2)ccn1,3.16% (inactive)
7,COc1ccc(OC)c(Nc2nc(-c3ccc(O)c(O)c3)cs2)c1,71.9% (active)
8,COC(=O)Nc1ccc(S(=O)(=O)N(C)CC(F)(F)C(F)F)cc1,-4.49% (inactive)
9,Cc1cccc(NC(=O)CSc2nnc(CCCCCNC(=O)OC(C)(C)C)o2)c1C,-13.1% (inactive)
10,Cc1nnc(SCCCn2c(N3CCCCC3)nc3c2c(=O)[nH]c(=O)n3C)s1,-3.25% (inactive)
11,O=C(Cn1nnc(-c2ccccc2)n1)NCc1ccc2c(c1)OCO2,-23.7% (inactive)
12,COCCN(C(=O)CCC(=O)Nc1ccccn1)C(C(=O)NCCC(C)C)c1ccc(OC)cc1 (stereo not drawn),3.89% (inactive)
13,Cc1nnc2sc(-c3ccco3)nn12,4.12% (inactive)
14,Cc1ccnc(-n2sc3ccccc3c2=O)n1,84.5% (active)
15,CCOC(=O)CSc1nc2sc3c(c2c(=O)[nH]1)CC(C)(C)OC3,-2.48% (inactive)
16,Cc1ccc(-n2nc(-c3ccco3)cc2C(=O)NCc2cccnc2)cc1,61.9% (active)
17,C/C(=N\O)C1(C)N(O)C(C)(C)C(c2ccc(Br)cc2)=[N+]1[O-] (stereo not drawn),-4.23% (inactive)
18,CC(Sc1nncs1)C(=O)NCc1ccc2c(c1)OCO2 (stereo not drawn),-19.3% (inactive)
19,C[C@H](NC(=O)OC(C)(C)C)c1nnc(SCC(N)=O)o1,-8.59% (inactive)
20,CC1Oc2ccccc2N(Cc2cccnc2)C1=O (stereo not drawn),-1.88% (inactive)
21,CC(C)CC(=O)N=C1SC2CS(=O)(=O)CC2N1CCc1ccccc1 (stereo not drawn),-0.09% (inactive)
22,Cc1ccc(-c2nn(-c3ccccc3)cc2CN(Cc2ccccc2)C(=O)CCC(=O)O)o1,81.7% (active)
23,CCOC(=O)c1nc(N)sc1C(=O)OCC,-13.4% (inactive)
24,CCC(C)NC(=O)C1CCC(=O)N1Cc1ccc(C)cc1 (stereo not drawn),-9.01% (inactive)
25,CCc1nnc(NC(=O)CSc2nnc(COc3ccc(C#N)cc3)n2-c2ccccc2)s1,60.1% (active)
26,CCCS(=O)(=O)N1CCCC(C(=O)NCCN2CCCCC2C)C1 (stereo not drawn),-24.4% (inactive)
27,CCS(=O)(=O)N1CCCC(C(=O)NCc2ccc(C)cc2)C1 (stereo not drawn),-25.4% (inactive)
28,CCCc1[nH]nc2c1C(c1ccc(OC)c(Cn3nc(C)c(Br)c3C)c1)C(C#N)=C(N)O2 (stereo not drawn),7.36% (inactive)
